Measured values taken from PubChem BioAssay (NCI).
This is part of a sample that, as a whole, favours compounds with a hit. Of some 83,000 tested, about 20% had one in any assay.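 48-hour exposure, single concentration, 96-well plates; percent growth endpoint where 0 means no net growth. Active: below 10.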 Unmarked numbers belong to inactive results. Active and inactive are the calls of the source.

Tests used:
Test in all cases: NCI-60 one-dose screen, 48 h (100 = growth as untreated, 0 = no growth, -100 = all killed)
Conditions in all cases: 10 µM unless noted
NCI-H23 lung = tested on: NCI-H23 lung
NCI-H226 lung = tested on: NCI-H226 lung
NCI-H322M lung = tested on: NCI-H322M lung
HOP-62 NSCLC = tested on: HOP-62 NSCLC
NCI-H460 lung = tested on: NCI-H460 lung
HOP-92 NSCLC = tested on: HOP-92 NSCLC
NCI-H522 lung = tested on: NCI-H522 lung
A549/ATCC NSCLC = tested on: A549/ATCC NSCLC
786-0 renal = tested on: 786-0 renal
COLO 205 colon = tested on: COLO 205 colon

| Compound | growth (NCI-H23 lung) | growth (NCI-H226 lung) | growth (NCI-H322M lung) | growth (HOP-62 NSCLC) | growth (NCI-H460 lung) | growth (HOP-92 NSCLC) | growth (NCI-H522 lung) | growth (A549/ATCC NSCLC) | growth (786-0 renal) | growth (COLO 205 colon) |
| --- | --- | --- | --- | --- | --- | --- | --- | --- | --- | --- |
| CCN(CC)CC[n+]1cc2cc(OC)c(OC)cc2c2ccc3cc4c(cc3c21)OCO4 | 3.47% (active) | 29.7% | -15.9% (active) | -4.95% (active) | -65.7% (active) | 14.7% | -19.1% (active) | -41.2% (active) | 3.36% (active) | 13.9% |
| COc1ccc(C(=O)NNc2nc(Cl)nc(N3CCN(C(c4ccccc4)c4ccccc4)CC3)n2)cc1 | 3.63% (active) | 90.1% | 57.6% | 86.5% | 101% | 74% | -33% (active) | 92.6% | 69.1% | 60.5% |
| COc1cc(/C=C\c2cc(/C=C\c3ccc(O)c(OC)c3)n(C(=O)COc3ccccc3)n2)ccc1O | 1.6% (active) | 9.96% (active) | 30.8% | 8.39% (active) | 7.6% (active) | 14.4% | -39.3% (active) | 8.68% (active) | 1.27% (active) | 79.3% |
| CCN(c1ccccc1)S(=O)(=O)c1cc([N+](=O)[O-])ccc1Cl | 80.2% | 36.4% | 73.3% | 105% | 106% | 49.9% | 23.7% | 102% | 97.4% | 129% |
| CCOC(=O)c1cc(C(=O)c2ccc(Br)cc2)n2ccc(/C=C/c3cc[n+](CC(=O)c4ccc(OC)cc4)cc3)cc12 | 92.5% | 101% | 96.2% | 100% | 96.4% | 96.4% | 91.8% | 73.3% |  | 91.7% |
| Brc1ccc2[nH]cc(-c3cncn3CCc3ccccc3)c2c1 | 37.9% | 53.5% | 74.3% | 63.4% | 66.5% | 23.4% | 51.1% | 56.7% |  | 66.3% |
| COc1cc(OC)cc(C(=O)C[n+]2cccc3cc[nH]c32)c1 | 94.7% | 94.2% | 93.1% | 99.1% | 101% | 88.9% | 93% | 97.6% |  | 107% |
| CCOC(=O)c1cc(C(=O)c2ccc(OC)cc2)n2ccc(/C=C/c3cc[n+](CC(=O)c4ccc(OC)cc4)cc3)cc12 | 83.6% | 90.7% | 86.3% | 81.1% | 75.1% | 50.1% | 57.1% | 52.2% |  | 65.3% |
| Cc1cccc(C)c1N=c1oc2ccc(Cl)cc2nc1-c1ccccc1O | 78.6% | 88.1% | 88.6% | 112% | 97.2% | 55.9% | 82.9% | 96.7% | 90% | 89.7% |
| COc1ccc(C(=O)c2cc(OC)c(OC)c(OC)c2)cc1O | 27.7% | 84.6% | 43.7% | 22.7% | 2.85% (active) | 51.5% | 12.4% | 17.8% |  | 41.9% |
| COc1ccc(OC)c(CCn2cncc2-c2c[nH]c3ccccc23)c1 | 55.6% | 68.3% | 82.8% | 74.3% | 92% | 46.7% | 71% | 90.8% |  | 90.1% |
| CC(=O)O[C@@H]1C2CCC3C(CC[C@@]4(C)C3CC[C@@H]4C(C)N(C)C)[C@@]2(C)CC[C@@H]1NC(=O)C=C(C)C (some centres not stated) | 33.9% | 64.7% | 13.1% | -26.1% (active) | -48.6% (active) | 24.4% | 65.7% | 32.3% |  | -82.8% (active) |
| N#CC1C(C#N)C(C(=O)c2ccc(Br)cc2)N2c3ccccc3C=CC12 (configuration not stated) | 79.2% | 64.7% | 93.4% | 75.1% | 96.2% | 55.5% | 78.6% | 65.8% |  | 3.37% (active) |
| O=C(CCN1CCCC1)c1ccc([N+](=O)[O-])cc1 | 101% | 99.1% | 101% | 98.2% | 108% | 109% | 2.13% (active) | 101% |  | 107% |
| Nc1ccccc1NC(=O)c1ccc(-n2nc(-c3ccccc3)c3ccccc32)cc1 | 89.1% | 64.7% | 83.5% | 84.7% | 79.3% | 78.9% | 25% | 74.5% |  | 117% |
| CCOC(=O)c1cc(C(=O)c2ccc(OC)c(OC)c2)n2c1ccc1ccccc12 | 86.2% | 80.7% | 101% | 85% | 99.2% | 83.3% | 86% | 98.3% |  | 112% |
| N#C/C(=C\c1ccccn1)c1nc2cc(Cl)ccc2s1 | 72.1% | 67.9% | 87.1% | 63.5% | 92% | 55.8% | 63.4% | 78.1% |  | 101% |
| CSc1nc2sc3cccc(Cl)c3n2c(=N)c1C#N | 90.5% | 93.5% | 99.8% | 97% | 102% | 82.4% | 78.9% | 100% |  | 56.1% |
| CC(C)N1C(=O)S/C(=C2/SC(=O)N(C(C)C)C2=O)C1=O | 93.8% | 102% | 93.4% | 111% | 102% | 74.6% | 89.9% | 101% |  | 112% |
| CCOC(=O)c1cc(C#N)n2ccc3ccccc3c12 | 94.7% | 97.5% | 98.1% | 105% | 100% | 93.5% | 92.2% | 98.8% |  | 112% |
| COc1ccc(C(=O)C2C(C#N)C(C#N)C3C=Cc4ccccc4N32)cc1 (configuration not stated) | 37.9% | 77.6% | 53.5% | 30.1% | 19.1% | 84.1% | 0.174% (active) | 29.9% |  | -5.52% (active) |
| C[C@@H](Nc1ncnc2ccc(-c3cnc(N)nc3)cc12)c1ccc(F)cc1 | 85.9% | 89.1% | 37.8% | 57.7% | 99.2% |  | 66.3% | 74% | 68.9% |  |
| CCOC(=O)c1cc(C(=O)c2cc(OC)cc(OC)c2)n2ccc3ccccc3c12 | 81.5% | 91.8% | 91.1% | 70.7% | 101% | 111% | 83.3% | 77.9% |  | 115% |
| COc1ccc(C(=O)C2C(C#N)C(C#N)C3c4ccccc4C=CN23)cc1 (configuration not stated) | 83.3% | 74.7% | 89% | 92.9% | 97.7% | 85.9% | 71.9% | 87.2% |  | 107% |
| O=C1c2ccc3c4c(ccc(c24)C(=O)N1CCCNCc1ccccc1)C(=O)N(CCCNCc1ccccc1)C3=O | -72.9% (active) | -54.1% (active) | -37.8% (active) | -38.5% (active) | -73.1% (active) | -12.5% (active) | -91.2% (active) | -91.1% (active) | -46.3% (active) | -43.3% (active) |
| O=C(CNCCN1CCOCC1)N1c2cccc3cccc(c23)N(C(=O)CNCCN2CCOCC2)C1c1cn(-c2ccccc2)nc1-c1cccc([N+](=O)[O-])c1 | 95.8% | 81.4% | 97.6% | 89.7% | 96% | 53.2% | 75.3% | 82.3% |  | 52.8% |
| N#CC1C(C#N)C2c3ccccc3C=CN2C1C(=O)c1ccc(Br)cc1 (configuration not stated) | 91.4% | 91.6% | 96.8% | 97.7% | 87.7% | 95.8% | 88.7% | 83.6% |  | 107% |
| NNC(=O)c1ccc(-n2nc(-c3ccccc3)c3ccccc32)cc1 | 87.8% | 82.3% | 74.5% | 65.2% | 97.2% | 87.2% | 79.8% | 95.3% |  | 79.8% |
